Laboratory results reported in ChEMBL document CHEMBL1961873, “Compounds: GSK PKIS; Assays: Nanosyn kinase panel” (2012).

What was measured:
[1] = target: T1, Serine/threonine-protein kinase D2 (Homo sapiens) (UniProt Q9BZL6); conditions: at 1 µM;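 further: mean value of PRKD2 inhibition, from the GSK PKIS screening panel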
T1 sequence (whole entry): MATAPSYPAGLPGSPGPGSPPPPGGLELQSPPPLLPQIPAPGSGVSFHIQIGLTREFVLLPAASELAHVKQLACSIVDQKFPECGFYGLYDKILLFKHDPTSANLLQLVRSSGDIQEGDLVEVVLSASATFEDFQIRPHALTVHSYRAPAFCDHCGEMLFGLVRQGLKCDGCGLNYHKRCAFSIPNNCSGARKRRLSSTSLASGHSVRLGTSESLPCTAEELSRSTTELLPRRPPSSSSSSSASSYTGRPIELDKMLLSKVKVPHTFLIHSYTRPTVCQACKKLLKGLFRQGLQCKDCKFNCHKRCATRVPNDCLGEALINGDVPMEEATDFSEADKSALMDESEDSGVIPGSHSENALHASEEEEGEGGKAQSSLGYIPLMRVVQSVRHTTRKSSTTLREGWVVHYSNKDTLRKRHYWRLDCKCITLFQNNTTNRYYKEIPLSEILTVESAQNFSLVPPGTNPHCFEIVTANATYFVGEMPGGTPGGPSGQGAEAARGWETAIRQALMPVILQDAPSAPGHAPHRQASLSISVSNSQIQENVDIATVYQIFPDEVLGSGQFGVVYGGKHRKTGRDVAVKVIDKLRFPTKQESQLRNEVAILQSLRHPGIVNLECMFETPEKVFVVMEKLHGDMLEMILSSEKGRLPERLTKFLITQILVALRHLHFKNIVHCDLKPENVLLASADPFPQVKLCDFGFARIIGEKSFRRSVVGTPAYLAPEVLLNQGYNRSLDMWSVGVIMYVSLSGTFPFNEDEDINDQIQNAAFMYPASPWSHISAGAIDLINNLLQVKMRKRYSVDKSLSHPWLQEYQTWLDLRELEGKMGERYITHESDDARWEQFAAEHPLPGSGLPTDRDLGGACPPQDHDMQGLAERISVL

[2] = target: T2, Serine/threonine-protein kinase D3 (Homo sapiens) (UniProt O94806); conditions: at 0.1 µM
T2 sequence (whole entry): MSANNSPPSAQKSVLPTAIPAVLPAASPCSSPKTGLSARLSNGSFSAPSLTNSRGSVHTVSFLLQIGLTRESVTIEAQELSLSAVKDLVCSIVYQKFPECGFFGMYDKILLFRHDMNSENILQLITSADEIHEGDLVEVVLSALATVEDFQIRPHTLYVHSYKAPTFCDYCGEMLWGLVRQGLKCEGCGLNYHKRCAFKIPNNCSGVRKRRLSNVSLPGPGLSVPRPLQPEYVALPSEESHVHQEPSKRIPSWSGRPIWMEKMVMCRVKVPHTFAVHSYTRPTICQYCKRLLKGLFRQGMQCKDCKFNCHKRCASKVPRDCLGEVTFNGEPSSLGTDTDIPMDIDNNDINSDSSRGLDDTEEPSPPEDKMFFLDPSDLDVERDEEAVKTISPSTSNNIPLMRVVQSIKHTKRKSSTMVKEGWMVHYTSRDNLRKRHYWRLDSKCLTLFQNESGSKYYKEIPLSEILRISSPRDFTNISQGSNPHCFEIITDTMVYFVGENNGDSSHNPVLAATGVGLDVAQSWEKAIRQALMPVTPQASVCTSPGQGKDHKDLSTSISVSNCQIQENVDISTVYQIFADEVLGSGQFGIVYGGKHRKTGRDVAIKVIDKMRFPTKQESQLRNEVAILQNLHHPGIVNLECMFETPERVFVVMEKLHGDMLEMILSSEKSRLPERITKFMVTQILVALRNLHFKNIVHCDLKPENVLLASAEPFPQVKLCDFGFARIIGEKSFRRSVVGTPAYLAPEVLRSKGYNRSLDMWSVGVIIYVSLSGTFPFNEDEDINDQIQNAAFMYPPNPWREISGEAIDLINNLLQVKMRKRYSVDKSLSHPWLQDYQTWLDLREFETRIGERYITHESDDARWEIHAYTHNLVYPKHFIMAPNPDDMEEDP

[3] = target: T2, Serine/threonine-protein kinase D3 (Homo sapiens); conditions: at 1 µM
[4] = target: T3, cGMP-dependent protein kinase 1 (Homo sapiens) (UniProt Q13976); conditions: at 0.1 µM
T3 sequence (whole entry): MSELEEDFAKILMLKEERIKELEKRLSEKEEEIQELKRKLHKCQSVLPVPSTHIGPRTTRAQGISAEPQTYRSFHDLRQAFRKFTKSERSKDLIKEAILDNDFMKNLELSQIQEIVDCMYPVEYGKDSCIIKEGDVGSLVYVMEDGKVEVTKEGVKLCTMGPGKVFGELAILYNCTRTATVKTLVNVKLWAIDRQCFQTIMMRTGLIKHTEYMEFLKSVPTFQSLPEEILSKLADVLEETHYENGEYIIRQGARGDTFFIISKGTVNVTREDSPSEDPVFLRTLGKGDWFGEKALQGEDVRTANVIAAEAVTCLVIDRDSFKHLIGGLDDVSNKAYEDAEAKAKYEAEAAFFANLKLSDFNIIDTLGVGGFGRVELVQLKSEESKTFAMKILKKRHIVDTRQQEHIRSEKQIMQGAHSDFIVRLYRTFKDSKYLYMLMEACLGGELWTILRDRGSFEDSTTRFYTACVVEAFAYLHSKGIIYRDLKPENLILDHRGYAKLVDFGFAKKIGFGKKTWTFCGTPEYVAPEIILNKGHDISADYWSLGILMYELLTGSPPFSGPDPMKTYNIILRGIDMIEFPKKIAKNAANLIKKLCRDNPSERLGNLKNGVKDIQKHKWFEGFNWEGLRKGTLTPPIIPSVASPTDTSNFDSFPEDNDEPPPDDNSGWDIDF

[5] = target: T3, cGMP-dependent protein kinase 1 (Homo sapiens); conditions: at 1 µM
[6] = target: T4, cGMP-dependent protein kinase 2 (Homo sapiens) (UniProt Q13237); conditions: at 0.1 µM
T4 sequence (whole entry): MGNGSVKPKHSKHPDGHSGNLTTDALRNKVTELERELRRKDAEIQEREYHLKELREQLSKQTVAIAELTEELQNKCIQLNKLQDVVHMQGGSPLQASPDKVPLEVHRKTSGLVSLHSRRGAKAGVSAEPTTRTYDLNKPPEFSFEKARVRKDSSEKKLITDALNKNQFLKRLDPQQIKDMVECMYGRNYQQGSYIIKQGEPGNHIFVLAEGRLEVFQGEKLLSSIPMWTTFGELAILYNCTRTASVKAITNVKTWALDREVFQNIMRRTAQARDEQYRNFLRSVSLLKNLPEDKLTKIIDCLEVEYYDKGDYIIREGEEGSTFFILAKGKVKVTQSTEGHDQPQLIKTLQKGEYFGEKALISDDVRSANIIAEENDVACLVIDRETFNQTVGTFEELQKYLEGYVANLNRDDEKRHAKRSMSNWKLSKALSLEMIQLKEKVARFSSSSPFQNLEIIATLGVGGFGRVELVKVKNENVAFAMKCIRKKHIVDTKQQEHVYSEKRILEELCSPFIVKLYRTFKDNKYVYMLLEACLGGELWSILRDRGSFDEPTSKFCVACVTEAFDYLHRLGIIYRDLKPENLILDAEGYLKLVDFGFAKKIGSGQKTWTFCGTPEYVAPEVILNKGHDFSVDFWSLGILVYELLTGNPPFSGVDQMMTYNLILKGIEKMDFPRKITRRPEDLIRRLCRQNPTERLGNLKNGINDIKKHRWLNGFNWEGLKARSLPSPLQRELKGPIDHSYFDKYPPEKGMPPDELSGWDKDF

[7] = target: T4, cGMP-dependent protein kinase 2 (Homo sapiens); conditions: at 1 µM
[8] = target: T5, cAMP-dependent protein kinase catalytic subunit PRKX (Homo sapiens) (UniProt P51817); conditions: at 0.1 µM
T5 sequence (whole entry): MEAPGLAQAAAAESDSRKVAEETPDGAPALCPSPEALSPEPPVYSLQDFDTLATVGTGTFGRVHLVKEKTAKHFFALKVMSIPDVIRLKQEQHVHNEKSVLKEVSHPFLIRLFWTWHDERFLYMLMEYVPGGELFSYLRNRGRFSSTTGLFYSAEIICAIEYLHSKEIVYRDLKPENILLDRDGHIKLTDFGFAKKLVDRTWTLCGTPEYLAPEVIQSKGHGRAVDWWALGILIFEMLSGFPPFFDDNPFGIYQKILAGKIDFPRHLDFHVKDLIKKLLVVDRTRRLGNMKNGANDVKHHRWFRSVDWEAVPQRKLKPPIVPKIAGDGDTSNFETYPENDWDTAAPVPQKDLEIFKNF

[9] = target: T5, cAMP-dependent protein kinase catalytic subunit PRKX (Homo sapiens); conditions: at 1 µM
[10] = target: Rho-associated protein kinase 1 (Homo sapiens) (UniProt Q13464); conditions: at 0.1 µM
[11] = target: Rho-associated protein kinase 1 (Homo sapiens) (UniProt Q13464); conditions: at 1 µM
[12] = target: Rho-associated protein kinase 2 (Homo sapiens) (UniProt O75116); conditions: at 0.1 µM
Rho-associated protein kinase 2 (Homo sapiens), sequence (O75116 whole entry, looked up): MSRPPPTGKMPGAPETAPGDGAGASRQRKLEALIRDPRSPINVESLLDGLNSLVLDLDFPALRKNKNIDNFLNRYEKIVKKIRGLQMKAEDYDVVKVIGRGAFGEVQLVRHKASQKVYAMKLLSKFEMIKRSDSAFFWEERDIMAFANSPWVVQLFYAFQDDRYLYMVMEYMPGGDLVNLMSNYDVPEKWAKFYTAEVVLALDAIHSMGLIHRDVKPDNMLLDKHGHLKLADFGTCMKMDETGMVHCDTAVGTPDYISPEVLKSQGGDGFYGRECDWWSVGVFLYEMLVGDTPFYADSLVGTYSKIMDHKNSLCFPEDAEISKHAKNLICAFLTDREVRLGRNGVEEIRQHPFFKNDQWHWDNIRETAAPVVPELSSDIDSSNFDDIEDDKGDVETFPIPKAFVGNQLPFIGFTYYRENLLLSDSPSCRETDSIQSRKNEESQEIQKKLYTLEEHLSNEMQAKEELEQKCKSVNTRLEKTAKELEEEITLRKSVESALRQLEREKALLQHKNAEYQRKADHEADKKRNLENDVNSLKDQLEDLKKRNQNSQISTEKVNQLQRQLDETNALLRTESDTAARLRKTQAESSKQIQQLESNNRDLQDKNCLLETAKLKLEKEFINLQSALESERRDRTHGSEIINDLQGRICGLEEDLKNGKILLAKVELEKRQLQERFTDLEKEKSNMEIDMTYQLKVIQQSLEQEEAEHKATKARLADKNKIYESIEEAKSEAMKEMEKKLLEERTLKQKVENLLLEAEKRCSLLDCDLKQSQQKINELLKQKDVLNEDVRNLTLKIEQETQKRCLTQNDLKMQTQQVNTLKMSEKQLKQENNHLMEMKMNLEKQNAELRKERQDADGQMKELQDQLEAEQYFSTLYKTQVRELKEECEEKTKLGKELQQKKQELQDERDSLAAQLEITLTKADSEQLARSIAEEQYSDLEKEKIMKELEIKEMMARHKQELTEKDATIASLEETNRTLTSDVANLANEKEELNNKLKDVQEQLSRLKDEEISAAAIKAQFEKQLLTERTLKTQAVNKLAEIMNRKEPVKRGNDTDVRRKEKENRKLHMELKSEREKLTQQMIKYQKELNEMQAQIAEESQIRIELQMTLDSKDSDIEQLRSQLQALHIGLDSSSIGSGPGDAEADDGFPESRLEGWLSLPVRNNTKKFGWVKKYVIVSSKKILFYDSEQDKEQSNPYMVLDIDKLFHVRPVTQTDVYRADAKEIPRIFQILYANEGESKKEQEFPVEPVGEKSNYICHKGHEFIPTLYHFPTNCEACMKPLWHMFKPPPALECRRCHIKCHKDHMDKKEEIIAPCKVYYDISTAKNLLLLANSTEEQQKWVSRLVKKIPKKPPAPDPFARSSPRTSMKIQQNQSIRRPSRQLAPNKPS

[13] = target: Rho-associated protein kinase 2 (Homo sapiens) (UniProt O75116); conditions: at 1 µM
[14] = target: Ribosomal protein S6 kinase alpha-1 (Homo sapiens) (UniProt Q15418); conditions: at 0.1 µM
Ribosomal protein S6 kinase alpha-1 (Homo sapiens), sequence (Q15418 whole entry): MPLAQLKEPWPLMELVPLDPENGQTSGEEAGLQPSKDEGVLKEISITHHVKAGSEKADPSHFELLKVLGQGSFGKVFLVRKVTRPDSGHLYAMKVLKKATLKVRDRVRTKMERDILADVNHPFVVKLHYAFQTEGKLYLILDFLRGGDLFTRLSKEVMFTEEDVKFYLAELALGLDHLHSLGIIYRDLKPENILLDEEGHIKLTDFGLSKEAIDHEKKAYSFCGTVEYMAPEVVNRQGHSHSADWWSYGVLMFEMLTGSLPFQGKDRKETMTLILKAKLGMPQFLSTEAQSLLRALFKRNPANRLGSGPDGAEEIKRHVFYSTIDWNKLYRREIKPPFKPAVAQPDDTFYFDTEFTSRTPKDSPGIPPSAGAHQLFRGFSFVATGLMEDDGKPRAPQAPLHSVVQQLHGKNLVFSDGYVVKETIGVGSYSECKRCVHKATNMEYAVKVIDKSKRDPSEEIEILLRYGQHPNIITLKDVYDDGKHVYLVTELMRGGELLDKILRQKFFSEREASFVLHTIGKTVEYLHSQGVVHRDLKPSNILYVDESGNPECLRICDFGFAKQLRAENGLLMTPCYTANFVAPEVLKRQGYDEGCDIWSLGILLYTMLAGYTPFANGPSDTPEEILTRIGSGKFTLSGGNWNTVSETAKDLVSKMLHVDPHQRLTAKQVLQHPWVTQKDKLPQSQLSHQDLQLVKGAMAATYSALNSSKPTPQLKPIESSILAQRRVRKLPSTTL

[15] = target: Ribosomal protein S6 kinase alpha-1 (Homo sapiens) (UniProt Q15418); conditions: at 1 µM
[16] = target: Ribosomal protein S6 kinase alpha-3 (Homo sapiens) (UniProt P51812); conditions: at 0.1 µM
Ribosomal protein S6 kinase alpha-3 (Homo sapiens), sequence (P51812 whole entry): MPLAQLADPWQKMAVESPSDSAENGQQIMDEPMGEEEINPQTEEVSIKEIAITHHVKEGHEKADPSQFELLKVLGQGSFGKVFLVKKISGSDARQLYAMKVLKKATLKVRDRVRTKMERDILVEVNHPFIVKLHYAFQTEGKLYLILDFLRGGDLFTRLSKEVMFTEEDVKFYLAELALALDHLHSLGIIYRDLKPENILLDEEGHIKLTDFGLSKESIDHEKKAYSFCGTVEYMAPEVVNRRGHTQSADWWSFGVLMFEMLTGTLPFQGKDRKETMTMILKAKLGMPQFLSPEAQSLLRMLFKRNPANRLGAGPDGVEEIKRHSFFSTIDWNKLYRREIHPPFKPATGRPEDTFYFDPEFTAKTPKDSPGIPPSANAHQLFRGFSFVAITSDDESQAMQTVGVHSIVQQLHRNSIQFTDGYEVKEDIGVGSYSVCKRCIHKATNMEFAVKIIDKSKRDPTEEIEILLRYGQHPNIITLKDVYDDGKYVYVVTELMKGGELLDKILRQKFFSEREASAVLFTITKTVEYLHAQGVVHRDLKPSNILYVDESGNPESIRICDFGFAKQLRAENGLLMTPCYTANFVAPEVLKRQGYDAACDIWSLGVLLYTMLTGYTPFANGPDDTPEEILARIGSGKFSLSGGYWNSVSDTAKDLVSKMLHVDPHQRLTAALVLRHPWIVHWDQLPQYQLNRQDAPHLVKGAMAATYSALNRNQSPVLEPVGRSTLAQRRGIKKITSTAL

[17] = target: Ribosomal protein S6 kinase alpha-3 (Homo sapiens) (UniProt P51812); conditions: at 1 µM
[18] = target: Ribosomal protein S6 kinase alpha-2 (Homo sapiens) (UniProt Q15349); conditions: at 0.1 µM
Ribosomal protein S6 kinase alpha-2 (Homo sapiens), sequence (Q15349 whole entry): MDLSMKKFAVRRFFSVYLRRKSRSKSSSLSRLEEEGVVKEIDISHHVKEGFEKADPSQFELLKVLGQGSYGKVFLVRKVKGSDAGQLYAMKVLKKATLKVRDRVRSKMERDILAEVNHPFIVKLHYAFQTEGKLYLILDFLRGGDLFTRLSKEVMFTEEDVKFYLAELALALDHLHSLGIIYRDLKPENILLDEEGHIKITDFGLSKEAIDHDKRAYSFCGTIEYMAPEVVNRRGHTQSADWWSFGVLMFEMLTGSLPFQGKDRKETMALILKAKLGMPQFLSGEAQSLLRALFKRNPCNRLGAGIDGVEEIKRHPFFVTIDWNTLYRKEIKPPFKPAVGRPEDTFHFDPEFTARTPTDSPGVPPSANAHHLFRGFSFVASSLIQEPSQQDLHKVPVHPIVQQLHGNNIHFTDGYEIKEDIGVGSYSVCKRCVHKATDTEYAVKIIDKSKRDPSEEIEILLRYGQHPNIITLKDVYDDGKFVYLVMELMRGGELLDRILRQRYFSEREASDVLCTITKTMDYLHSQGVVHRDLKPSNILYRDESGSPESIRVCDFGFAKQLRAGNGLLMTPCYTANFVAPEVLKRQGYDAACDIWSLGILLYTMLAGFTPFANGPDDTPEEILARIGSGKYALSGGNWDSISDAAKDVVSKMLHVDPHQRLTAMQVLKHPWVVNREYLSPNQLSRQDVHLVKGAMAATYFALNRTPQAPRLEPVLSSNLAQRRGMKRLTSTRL

[19] = target: Ribosomal protein S6 kinase alpha-2 (Homo sapiens) (UniProt Q15349); conditions: at 1 µM
[20] = target: Ribosomal protein S6 kinase alpha-6 (Homo sapiens) (UniProt Q9UK32); conditions: at 0.1 µM;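 further: reported value is the mean inhibition of RSK4, from the GSK PKIS kinase inhibitor screen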
Ribosomal protein S6 kinase alpha-6 (Homo sapiens), sequence (Q9UK32 whole entry): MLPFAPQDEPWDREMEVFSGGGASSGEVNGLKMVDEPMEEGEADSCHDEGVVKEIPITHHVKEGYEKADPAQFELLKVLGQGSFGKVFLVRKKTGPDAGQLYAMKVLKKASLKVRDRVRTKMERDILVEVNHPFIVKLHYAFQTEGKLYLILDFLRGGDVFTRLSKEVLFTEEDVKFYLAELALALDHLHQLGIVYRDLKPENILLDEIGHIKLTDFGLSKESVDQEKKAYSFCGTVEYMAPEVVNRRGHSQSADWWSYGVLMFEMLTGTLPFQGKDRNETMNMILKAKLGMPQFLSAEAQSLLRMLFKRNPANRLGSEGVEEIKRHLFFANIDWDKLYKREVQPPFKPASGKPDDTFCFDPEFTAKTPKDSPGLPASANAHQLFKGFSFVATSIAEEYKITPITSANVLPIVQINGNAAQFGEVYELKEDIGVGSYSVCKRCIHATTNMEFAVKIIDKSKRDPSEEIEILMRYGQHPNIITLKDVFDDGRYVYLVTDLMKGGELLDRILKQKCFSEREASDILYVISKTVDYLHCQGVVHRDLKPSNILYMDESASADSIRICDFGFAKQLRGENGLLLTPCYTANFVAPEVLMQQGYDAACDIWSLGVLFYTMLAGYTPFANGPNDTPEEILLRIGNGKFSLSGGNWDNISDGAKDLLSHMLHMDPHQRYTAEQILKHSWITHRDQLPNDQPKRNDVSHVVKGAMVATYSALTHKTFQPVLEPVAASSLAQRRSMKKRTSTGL

CCn1c(-c2nonc2N)nc2cnc(Oc3cccc(NC(=O)c4ccc(N(C)C)cc4)c3)cc21
inhibition [1]: 5.77%
inhibition [2]: 1.61%
inhibition [3]: 2.97%
inhibition [4]: 56.1%
inhibition [5]: 73%
inhibition [6]: 21.7%
inhibition [7]: 60.8%
inhibition [8]: 12.9%
inhibition [9]: 55.8%
inhibition [10]: 85.5%
inhibition [11]: 87.1%
inhibition [12]: 85.5%
inhibition [13]: 86%
inhibition [14]: 26.1%
inhibition [15]: 68.3%
inhibition [16]: 12.7%
inhibition [17]: 52.8%
inhibition [18]: 17.4%
inhibition [19]: 63.6%
inhibition [20]: 2.31%

CCOc1ccc2c(-c3ccnc(Nc4cccc(C(F)(F)F)c4)n3)cnn2n1
inhibition [1]: 1.84%
inhibition [2]: 3.02%
inhibition [3]: 3.58%
inhibition [4]: 0.52%
inhibition [5]: 1.15%
inhibition [6]: 0.91%
inhibition [7]: 0.29%
inhibition [8]: 0.1%
inhibition [9]: -0.76%
inhibition [10]: -1.15%
inhibition [11]: -1%
inhibition [12]: 1.46%
inhibition [13]: -0.05%
inhibition [14]: -0.89%
inhibition [15]: 0.51%
inhibition [16]: 1.29%
inhibition [17]: 1.88%
inhibition [18]: 1.09%
inhibition [19]: 0.76%
inhibition [20]: -0.47%

NS(=O)(=O)c1ccc(Nc2ncc(-c3ccccc3)o2)cc1
inhibition [1]: 5.55%
inhibition [2]: 3.51%
inhibition [3]: 5.97%
inhibition [4]: 1.9%
inhibition [5]: 4.85%
inhibition [6]: 2.69%
inhibition [7]: 3.98%
inhibition [8]: 2.08%
inhibition [9]: 2.5%
inhibition [10]: 0.63%
inhibition [11]: 2.68%
inhibition [12]: 4.4%
inhibition [13]: 8.55%
inhibition [14]: 2.44%
inhibition [15]: 6.42%
inhibition [16]: 1.17%
inhibition [17]: 4.01%
inhibition [18]: 2.5%
inhibition [19]: 4.37%
inhibition [20]: 1.15%

COc1ccc(CNC(=O)c2ccc(-c3cc(-c4nnc(C)o4)ccc3C)cc2)cc1
inhibition [1]: 1.08%
inhibition [2]: 0.4%
inhibition [3]: 0.26%
inhibition [4]: 3.61%
inhibition [5]: 3.68%
inhibition [6]: 2.93%
inhibition [7]: 4.96%
inhibition [8]: 3.88%
inhibition [9]: 6.21%
inhibition [10]: 2.49%
inhibition [11]: 2.35%
inhibition [12]: 4.11%
inhibition [13]: 9.48%
inhibition [14]: 3.72%
inhibition [15]: 8.08%
inhibition [16]: 2.12%
inhibition [17]: 5.75%
inhibition [18]: 0.39%
inhibition [19]: 0.4%
inhibition [20]: 0.98%

COc1ccc(-c2nn3ncccc3c2-c2ccnc(Nc3ccc4c(c3)OCCO4)n2)cc1
inhibition [1]: 9.73%
inhibition [2]: 2.09%
inhibition [3]: 8.59%
inhibition [4]: -0.47%
inhibition [5]: -2.7%
inhibition [6]: 0.2%
inhibition [7]: -1.06%
inhibition [8]: 0.59%
inhibition [9]: -0.08%
inhibition [10]: 0.43%
inhibition [11]: 0.84%
inhibition [12]: -0.09%
inhibition [13]: 1.51%
inhibition [14]: -0.25%
inhibition [15]: -1.03%
inhibition [16]: 0.04%
inhibition [17]: 0.87%
inhibition [18]: 1.27%
inhibition [19]: 0.17%
inhibition [20]: 0.7%

COc1cc(Nc2nccc(Nc3ccc4c(C)n[nH]c4c3)n2)cc(OC)c1OC
inhibition [1]: 2.94%
inhibition [2]: 1.3%
inhibition [3]: 2.54%
inhibition [4]: 3.29%
inhibition [5]: 3.61%
inhibition [6]: 2.12%
inhibition [7]: 2.71%
inhibition [8]: 0.71%
inhibition [9]: -0.26%
inhibition [10]: 2.06%
inhibition [11]: 7.47%
inhibition [12]: 1.83%
inhibition [13]: 12.1%
inhibition [14]: -0.21%
inhibition [15]: -0.01%
inhibition [16]: 1.04%
inhibition [17]: 0.03%
inhibition [18]: 0.87%
inhibition [19]: 0.74%
inhibition [20]: 1.26%

CCN(CC)S(=O)(=O)c1ccc(OC)c(Nc2ncc(-c3ccccc3)o2)c1
inhibition [1]: 1.51%
inhibition [2]: -0.55%
inhibition [3]: 0.06%
inhibition [4]: 0.75%
inhibition [5]: 0.61%
inhibition [6]: 0.25%
inhibition [7]: 0.95%
inhibition [8]: 0.38%
inhibition [9]: 0.62%
inhibition [10]: 0.86%
inhibition [11]: 2.02%
inhibition [12]: 1.64%
inhibition [13]: 2.3%
inhibition [14]: 0.82%
inhibition [15]: 5.22%
inhibition [16]: 0.74%
inhibition [17]: -0.03%
inhibition [18]: 0.64%
inhibition [19]: 1.51%
inhibition [20]: 1.64%
